The record followed here is PubChem BioAssay (NCATS).

The target in assay [1] is Tyrosine-protein kinase Yes (Homo sapiens) (UniProt P07947). Put plainly: qHTS for small molecule inhibitors of Yes1 kinase: Primary Screen (AID 686947). Further: nearly all actives have a fitted effect of over 60% in size. Further: potency means the concentration at half of the fitted maximal effect. In a few lines:
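ADP-Glo luminescence readout; final 4 nM Yes1, 0.1 mM ATP, 0.3 mg/mL poly(E4Y), Tris pH 7.5, MgCl2, DTT, Brij-35. 20 min compound preincubation, 60 min reaction at RT. Normalized to DMSO wells with and without enzyme.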
In general terms: Quantitative high-throughput screening tests each substance at several concentrations.

The nature of assay [2]: qHTS for small molecule inhibitors of Yes1 kinase: Counter Assay (AID 686950).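 Further: no kinase present so only ADP-Glo detection of a fixed ADP amount is tested; luminescence from ADP-Glo reporting ADP in a fixed ATP and ADP mixture; series mostly up to about 77 µM; 0% = DMSO wells with ATP plus ADP and -100% = ATP-only wells without ADP.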 In a few lines: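 Luminescence read-out from ADP-Glo quantifies a fixed ADP amount (0.02 mM ADP with 0.08 mM ATP) after 60 min at room temperature; signal is normalized between DMSO wells with ATP/ADP and with 0.1 mM ATP alone.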
Assay [3] can be described thus: qHTS Assay for Identifying Gametocytocidal Compounds (AID 743244). Further: potency means the concentration at half of the fitted maximal effect.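 On max response: on the % scale 0 is the no-effect control and ±100 the full control effect; actives lower the fluorescent signal which means gametocytes are killed.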 As to conditions: P. falciparum 3D7 stage III-V gametocytes, alamarBlue, 72 h; max response: hits give low values. The gist of the method: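 Late gametocytes (III–V), P. falciparum 3D7; 72 h drug, then 24 h alamarBlue; resazurin reduction read by fluorescence.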
In assay [4] the target is Tumor necrosis factor (Homo sapiens) (UniProt P01375). Put plainly: qHTS assay to identify small molecules that stimulate Tumor Necrosis Factor-alpha (TNF-alpha) secretion (AID 651757; active means well fitted curve in the direction sought with a large enough effect in the signal ratio; the % refers to the signal ratio; further: 0% is about no effect). In a few lines:
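THP-1 cells were exposed to compounds for 17 hrs at 37 C, after which secreted TNF-alpha was measured by homogeneous HTRF (TR-FRET) using cryptate- and XL665-labeled anti-TNF-alpha antibodies, read after 3 hr at room temperature.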

A short description of assay [5]: qHTS assay for environmental chemicals that activate the Aryl hydrocarbon Receptor (AhR) signaling pathway (AID 651777). Further: % of control where 0% means no effect; nearly all actives have a fitted effect of over 15% in size. As to conditions: 1A2-DRE human hepatoma cells, luciferase, 24 h; activation: hits give high values. In a few lines: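 Human hepatoma 1A2-DRE cells stably carrying a DRE/CYP1A2 promoter–luciferase reporter, 1,200 cells/well, exposed to compound 24 hr at 37 C. Luciferase read by One-Glo luminescence after 30 min at room temperature; increased signal marks AhR activation.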

In assay [6] the target is Peroxisome proliferator-activated receptor alpha (Homo sapiens) (UniProt Q07869). Put plainly: qHTS assay for small molecule agonists of the peroxisome proliferator-activated receptor alpha (PPARalpha) signaling pathway (AID 651778). Further: % of control where 0% means no effect. The settings on record: PathHunter PPARalpha complementation, chemiluminescence, 6 h; hits give high values. The gist of the method: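 Chemiluminescence from complemented enzyme reported PPARalpha activation in cells after 6 hr of compound treatment at 37 C. The detection reagent was incubated for 60 min at room temperature, and compounds were scored as agonists.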
Sequence of Peroxisome proliferator-activated receptor alpha (Homo sapiens) (Q07869 whole entry, looked up): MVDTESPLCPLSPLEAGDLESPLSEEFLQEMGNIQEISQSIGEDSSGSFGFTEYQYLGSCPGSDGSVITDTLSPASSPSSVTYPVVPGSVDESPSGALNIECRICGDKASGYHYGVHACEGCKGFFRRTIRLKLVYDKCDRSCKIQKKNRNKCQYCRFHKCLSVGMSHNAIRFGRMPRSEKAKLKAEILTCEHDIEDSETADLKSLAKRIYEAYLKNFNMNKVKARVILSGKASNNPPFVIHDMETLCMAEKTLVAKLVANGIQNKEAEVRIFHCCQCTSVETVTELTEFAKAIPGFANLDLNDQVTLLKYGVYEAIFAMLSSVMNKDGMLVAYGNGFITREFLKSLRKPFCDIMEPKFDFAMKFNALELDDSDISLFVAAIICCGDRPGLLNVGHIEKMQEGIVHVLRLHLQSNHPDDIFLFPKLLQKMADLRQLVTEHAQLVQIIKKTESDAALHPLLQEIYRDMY

For assay [7], the target named is Nuclear receptor ROR-gamma (Homo sapiens) (UniProt P51449). Put plainly: qHTS assay for small molecule antagonists of the retinoid-related orphan receptor gamma (ROR-gamma) signaling pathway (AID 651802). Further: series mostly up to about 92 µM; on the % scale 0 is the no-effect control and ±100 the full control effect; nearly all actives have a fitted effect of over 60% in size. The gist of the method: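 CHO cells carrying TET-inducible ROR-gamma and an ROR response element–luciferase reporter were exposed to compound, then induced with doxycycline. After 16hr at 37C, luminescence was read; lower signal indicates antagonism.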
Sequence of Nuclear receptor ROR-gamma (Homo sapiens) (P51449 whole entry, looked up): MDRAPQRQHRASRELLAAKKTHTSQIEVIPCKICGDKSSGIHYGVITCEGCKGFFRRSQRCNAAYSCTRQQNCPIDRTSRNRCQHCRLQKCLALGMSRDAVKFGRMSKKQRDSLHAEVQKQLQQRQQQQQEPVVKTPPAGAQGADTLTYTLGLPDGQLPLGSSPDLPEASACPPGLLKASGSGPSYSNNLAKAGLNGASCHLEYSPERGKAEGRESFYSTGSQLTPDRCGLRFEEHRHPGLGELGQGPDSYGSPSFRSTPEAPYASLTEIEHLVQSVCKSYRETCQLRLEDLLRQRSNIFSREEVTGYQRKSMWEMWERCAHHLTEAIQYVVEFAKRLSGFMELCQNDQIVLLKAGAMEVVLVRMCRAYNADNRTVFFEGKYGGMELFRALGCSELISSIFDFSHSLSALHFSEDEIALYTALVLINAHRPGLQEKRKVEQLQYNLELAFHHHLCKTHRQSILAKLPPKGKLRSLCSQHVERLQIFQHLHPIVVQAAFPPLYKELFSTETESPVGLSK

Assay [8] in a line: qHTS assay for small molecule agonists of the antioxidant response element (ARE) signaling pathway measured by Nrf2-dependant transcriptional activity (AID 720636; active means well fitted curve in the direction sought with a large enough effect in the repeat runs; an effect the other way counts as inactive or inconclusive; further: % of control where 0% means no effect). In a few lines: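 ARE-luc HepG2 cells carrying an Nrf2-responsive luciferase reporter, in medium with 1% dialyzed FBS, exposed to compound for 16 hr at 37 C, 5% CO2. Luminescence read 30 min after ONE-Glo addition.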

The nature of assay [9]: qHTS assay for small molecule antagonists of the retinoid-related orphan receptor gamma (ROR-gamma) signaling pathway - cell viability counter screen (AID 720652; active means well fitted curve in the direction sought with a large enough effect in the repeat runs; an effect the other way counts as inactive or inconclusive;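 further: series mostly up to about 92 µM; compound exposure lasted 16 hr before ATP read; on the % scale 0 is the no-effect control and ±100 the full control effect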). The gist of the method: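 Counter screen in CHO cells carrying TET-inducible ROR-gamma and an ROR response element-luciferase reporter; cells plated 5 hr, compound pinned, doxycycline added, then 16 hr at 37 C. Viability read as intracellular ATP by CellTiter-Glo luminescence.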

A short description of assay [10]: qHTS assay for small molecule agonists of the antioxidant response element (ARE) signaling pathway measured by Nrf2-dependant transcriptional activity - cell viability counter screen (AID 720653; active means well fitted curve in the direction sought with a large enough effect in the repeat runs; an effect the other way counts as inactive or inconclusive; further: on the % scale 0 is the no-effect control and ±100 the full control effect). The settings on record: ARE-bla HepG2 viability, CellTiter-Glo ATP luminescence, 16 h; max response: hits give low values. The gist of the method:
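Cytotoxicity counter screen: intracellular ATP quantified by CellTiter-Glo luminescence in the same ARE-bla HepG2 plates, after 16 h compound exposure and a 2 h beta-lactamase substrate step.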

A short description of assay [11]: qHTS assay for cell viability of HEK293 cells (AID 743288). Further: on the % scale 0 is the no-effect control and ±100 the full control effect; nearly all actives have a fitted effect of over 50% in size. The settings on record: ATP luminescence (CellTiter-Glo), 18 h; max response: hits give low values. In a few lines: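 The Tox21 protocol used parental HEK293 cells treated for 18 h at 37 C with compounds delivered by pintool; ATP-coupled luminescence after 30 min at room temperature gave viability.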
Assay [12] in a line: qHTS assay for cell viability of the p53RE-bla HCT-116 cell line (AID 743292). Further: on the % scale 0 is the no-effect control and ±100 the full control effect; nearly all actives have a fitted effect of over 55% in size. In a few lines:
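CellSensor p53RE-bla HCT-116 cells (4,000/well) pre-incubated 5 h at 37 C, then exposed to compounds in DMSO for 16 h at 37 C. Viability read as ATP content by CellTiter-Glo luminescence after 30 min at room temperature.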

Assay [13] can be described thus: qHTS for compounds that reverse cellular toxicity of Amyloid beta (A-beta) peptide in yeast: LOPAC Validation Assay (AID 720559).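 Further: plate controls were DMSO for no effect and equimolar ferric chloride plus clioquinol rescue for full effect.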 The gist of the method: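 Activity is expressed relative to DMSO and an equimolar ferric chloride/clioquinol mix. Compounds were pinned into medium with A-beta-expressing yeast, grown 48 hr at 30 C, then read by absorbance at 600 nm.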

The nature of assay [14]: qHTS for Activators of Parkin Expression: LOPAC Validation Assay (NLuc Reporter) (AID 720572;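 further: 0% = DMSO and 100% = positive control compound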). In a few lines: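 Parkin promoter-driven FLuc/NLuc neuronal reporter cells; 24 h plating, 7-pt dose response, 24 h at 37 C/5% CO2; FLuc then NanoLuc reagent, 10 min each, luminescence; DMSO/positive control normalized.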
Assay [15] is described as follows: qHTS for Activators of Parkin Expression: LOPAC Validation Assay (FLuc Reporter) (AID 720573;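 further: 0% = DMSO and 100% = positive control compounds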). In a few lines: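 A neuronal cell line harbouring FLuc and NLuc reporters behind the Parkin promoter was exposed to compounds for 24 h. Firefly luciferase signal, measured after 10 min with detection reagent, was scaled to DMSO and positive-control wells.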
Assay [16] addresses T1, Hexokinase-4 (Homo sapiens) + Glucokinase regulatory protein (Homo sapiens) (UniProt P35557+Q14397). Put plainly: qHTS assay for inhibitors of recombinant human GCK-GKRP interaction: Diaphorase-coupled assay (AID 743205). In a few lines:
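Inhibitors of the GCK–GKRP complex relieve GKRP suppression of GCK, detected through a G6PDH–diaphorase cascade reducing resazurin. Human GST-GCK and FLAG-GKRP are used at 10 nM with 5 mM glucose and 0.4 mM ATP.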

Assay [17] deals with T1, Hexokinase-4 (Homo sapiens) + Glucokinase regulatory protein (Homo sapiens). Nature of the assay: qHTS assay for inhibitors of recombinant human GCK-GKRP interaction: HTRF assay (AID 743207).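 Further: 0% = DMSO with GCK present and -100% = DMSO wells lacking GCK.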 In a few lines: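 Steps: dispense GCK–GKRP complex (5 nM each, GST- and FLAG-tagged) with 2 uM S6P; pin in compounds; add XL665/Eu-cryptate-labelled antibodies; incubate 60 min at room temperature; read time-resolved FRET at 665 and 615 nm.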

Several values for one entry are separate records, joined by “and”; a condition that tells them apart may be missing. Identical values can stand only once. A number with no mark means an inactive call. Records with an inconclusive call do not appear. Activity calls are given as the source filed them. Unless noted, the call rests on the fitted dose curve; in most records, active means well fitted curve in the direction sought with a large enough effect; inconclusive means small, poorly fitted or top-dose-only effect, or another doubt; inactive means no such curve, though single readings can be large; an effect the other way counts as inactive or inconclusive.

Sequence of Tyrosine-protein kinase Yes (Homo sapiens) (P07947 whole entry, looked up): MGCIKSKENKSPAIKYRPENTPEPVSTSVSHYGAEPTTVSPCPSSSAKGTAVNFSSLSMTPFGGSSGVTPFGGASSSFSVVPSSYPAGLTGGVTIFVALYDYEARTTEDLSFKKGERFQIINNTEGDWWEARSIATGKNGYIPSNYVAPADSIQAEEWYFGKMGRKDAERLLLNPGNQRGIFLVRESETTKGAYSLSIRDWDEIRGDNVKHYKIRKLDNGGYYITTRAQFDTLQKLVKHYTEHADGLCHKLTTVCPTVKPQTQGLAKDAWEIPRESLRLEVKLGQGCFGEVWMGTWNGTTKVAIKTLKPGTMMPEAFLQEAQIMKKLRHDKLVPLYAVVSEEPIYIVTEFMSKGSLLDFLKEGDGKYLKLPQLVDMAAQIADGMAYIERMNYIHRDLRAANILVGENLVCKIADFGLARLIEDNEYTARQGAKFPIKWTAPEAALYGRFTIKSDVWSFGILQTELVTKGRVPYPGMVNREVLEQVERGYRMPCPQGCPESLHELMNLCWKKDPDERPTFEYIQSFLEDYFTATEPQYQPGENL
Sequence of Tumor necrosis factor (Homo sapiens) (P01375 whole entry, looked up): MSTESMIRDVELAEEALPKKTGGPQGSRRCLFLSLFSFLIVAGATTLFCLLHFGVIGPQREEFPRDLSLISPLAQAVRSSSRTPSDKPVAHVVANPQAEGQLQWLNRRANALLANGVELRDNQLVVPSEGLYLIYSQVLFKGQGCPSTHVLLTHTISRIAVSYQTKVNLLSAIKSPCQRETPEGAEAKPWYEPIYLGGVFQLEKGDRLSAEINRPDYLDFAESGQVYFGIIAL
T1 sequence (P35557 whole entry, looked up): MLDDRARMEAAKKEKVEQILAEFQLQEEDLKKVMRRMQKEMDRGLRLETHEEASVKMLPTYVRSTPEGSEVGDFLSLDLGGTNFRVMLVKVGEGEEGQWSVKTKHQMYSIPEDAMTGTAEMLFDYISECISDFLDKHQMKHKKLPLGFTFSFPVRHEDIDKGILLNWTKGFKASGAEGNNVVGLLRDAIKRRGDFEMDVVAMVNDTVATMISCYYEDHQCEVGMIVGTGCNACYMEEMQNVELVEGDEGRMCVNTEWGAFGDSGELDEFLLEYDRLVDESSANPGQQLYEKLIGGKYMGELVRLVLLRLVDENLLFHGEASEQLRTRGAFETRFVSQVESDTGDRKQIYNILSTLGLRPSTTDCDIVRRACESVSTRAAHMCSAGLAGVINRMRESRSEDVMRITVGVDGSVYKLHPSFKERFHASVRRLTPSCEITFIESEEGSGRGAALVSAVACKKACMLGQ
T1 sequence (Q14397 whole entry, looked up): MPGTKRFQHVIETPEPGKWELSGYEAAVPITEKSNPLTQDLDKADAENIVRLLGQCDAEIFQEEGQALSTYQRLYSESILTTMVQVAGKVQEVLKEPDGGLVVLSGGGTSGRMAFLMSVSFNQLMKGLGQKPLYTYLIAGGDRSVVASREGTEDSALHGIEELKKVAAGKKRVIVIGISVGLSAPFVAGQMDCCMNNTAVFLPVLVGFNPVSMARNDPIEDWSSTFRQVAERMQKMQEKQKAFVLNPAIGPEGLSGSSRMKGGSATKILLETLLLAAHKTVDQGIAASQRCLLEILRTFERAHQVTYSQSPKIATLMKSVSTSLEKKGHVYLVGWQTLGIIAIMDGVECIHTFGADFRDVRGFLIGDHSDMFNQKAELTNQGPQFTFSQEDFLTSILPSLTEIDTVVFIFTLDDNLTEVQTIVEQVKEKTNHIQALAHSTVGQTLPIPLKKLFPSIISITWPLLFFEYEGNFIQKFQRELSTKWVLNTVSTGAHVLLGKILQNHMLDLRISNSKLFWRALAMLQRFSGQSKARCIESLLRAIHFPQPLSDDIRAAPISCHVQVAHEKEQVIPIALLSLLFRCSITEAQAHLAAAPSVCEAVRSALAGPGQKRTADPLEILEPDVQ

As for `c1ccc2c(-c3cnn4cc(-c5ccc(N6CCNCC6)cc5)cnc34)ccnc2c1`, the results for the Potency in assay [1] and in assay [3] were 137 nM (active) and 3720 nM (active), respectively. Besides, in assay [2], the result was inactive.

In the case of `CCOc1ccc(Nc2nc(-c3c(C)nc4ccccn34)cs2)cc1`, the Potency result in assay [1] is “inactive”. The compound was called inactive in assay [2].

For `O=C(O)Cc1cccc2ccccc12`, in [4], the result was inactive. Further, in [5], the activation is 0.508% and -1.02%. The max response in assay [6] was -0.727% and -1.42%; in assay [10] it was -3.63% and 1.79%; in assay [3], 19.3% and -5.56%; in assay [11], 1.25% and 0.847%. For the same compound, the Potency entry in assay [7], in [8], in [9] and in assay [12] was “inactive” throughout.

In the case of `CN(C)CCC(c1ccccc1)c1ccccn1` (configuration not stated), the call in assay [4], in [13], in assay [16] and in assay [17] was inactive. Besides, the activation in [5] is -0.0214%. Besides, the max response in assay [6] was -0.672%; in [10] it was -6.47%; in assay [3], 15.2%; in assay [11] it was 2.94%. The Potency result in [14], in [15], in assay [8], in [9] and in assay [12] was “inactive” throughout.

For the compound `CO[C@@H](C(=O)N1Cc2[nH]nc(NC(=O)c3ccc(N4CCN(C)CC4)cc3)c2C1)c1ccccc1`, in assay [2], the call was inactive.

Turning to `COc1ncc(-c2ccc3nccc(-c4ccnnc4)c3c2)cc1NS(=O)(=O)c1ccc(F)cc1F`, the outcome in assay [2] was inactive. The Potency in assay [3] was 935 nM (active).

For `CS(=O)c1ccc(-c2nc(-c3ccc(F)cc3)c(-c3ccncc3)[nH]2)cc1` (configuration not stated), the call in [2] was inactive. Moreover, the max response in assay [3] was 1.2%.

With `Cc1ccc(F)c(NC(=O)Nc2ccc(-c3cccc4[nH]nc(N)c34)cc2)c1`, the result in assay [2] was inactive. Also, the max response in assay [3] was 19.5%.

Turning to `COc1cc(N2CCC(N3CCN(C)CC3)CC2)ccc1Nc1ncc(Cl)c(Nc2ccccc2S(=O)(=O)C(C)C)n1`, in assay [2], the outcome was inactive. In addition, the Potency in [3] is 4690 nM (active).

Take `OC[C@H]1O[C@@H](n2cnc3c2NC=NC[C@@H]3O)C[C@H]1O`: the Potency in assay [1] is 21800 nM (active). Also, in [2], the compound was called inactive. Also, the max response in assay [3] is 12.6%.

Take `O=c1cc(N2CCOCC2)oc2c(-c3cccc4c3sc3ccccc34)cccc12`: the Potency result in assay [1] is “inactive”. In [2], the outcome was inactive. For the same compound, the max response in [3] is -22.3%.

With `N#Cc1ccc(NC(=O)Nc2ccccc2Br)c2n[nH]nc12`, the compound was called inactive in assay [2]. Besides, in [3], the max response was 26.2%.

For `O=C(Nc1cc(Cl)cc2c1[nH]c1cnccc12)c1cccnc1`, the Potency entry in [1] is “inactive”. The compound was called inactive in assay [2]. For the same compound, the max response in assay [3] is 1.52%.

`Cc1nc(N)sc1-c1ccnc(Nc2ccc(N3CCOCC3)cc2)n1`: the Potency in assay [1] is 308 nM (active). Further, the outcome in assay [2] was inactive. Moreover, in [3], the max response is -1.3%.

For the compound `CN1CCN(CCOc2cc(OC3CCOCC3)c3c(Nc4c(Cl)ccc5c4OCO5)ncnc3c2)CC1`, the call in [2] was inactive. In addition, the Potency in [3] was 18700 nM (active).

Regarding `CC(C)[C@H](CO)Nc1nc(Nc2ccc(C(=O)O)c(Cl)c2)c2ncn(C(C)C)c2n1`, the Potency in [1] was 19.4 nM (active). Moreover, in assay [2], the compound was called inactive. Further, in assay [3], the max response was 63.2%.
